From a collection of fitness landscapes (doi:10.1016/j.celrep.2020.107928) come the findings set out here.

Over roughly 81,000 sequences, “one-hybrid fitness for binding parS DNA” has its median near -0.17; the highest 2% begin near 0.51. What follows is part of a selection rich in the highest values, with near analogues and random picks from the rest. Bounds are passed on as bounds.

The chains are these.
B1: Caulobacter ParB omega fusion; a variant is named by its letters at X, in order, B8GW30 (parent)
chain: MESVVVGEPGMSEGRRGLGRGLSALLGEVDAAPAQAPGEQLGGSREAPIEILQRNPDQPRRTFREEDLEDLSNSIREKGVLQPILVRPSPDTAGEYQIVAGERAWRAAQRAGLKTVPIMVRELDDLAVLEIGIIENVQRADLNVLEEALSYKVLMEKFERTQENIAQTIGKSXSHVANXMRLLXLPDEVQSYLVSGELTAXHARAIAAAADPVALAKQIIEGGLSVRETEALARKAPNLSAGKSKGGRPPRVKDTDTQALESDLSSVLGLDVSIDHRGSTGTLTITYATLEQLDDLCNRLTRGI

In this assay the parent is B1. The assay can be described thus: one-hybrid fitness for binding parS DNA (scaled: cognate 1, non-cognate 0); higher = stronger binding. Conditions: with parS DNA site. A digest of the protocol:
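Fitness here means the log change in variant-to-wild-type read ratio between plasmids sequenced before and after selection. That scale was set so cognate equals 1 and non-cognate equals 0. The selection was a bacterial one-hybrid screen of Caulobacter ParB libraries, four specificity codons randomised, in E. coli USO carrying a HIS3 reporter with the site 19 bp from the promoter, grown 48 hours at 37°C on M9-minus-histidine with 0.1 mM IPTG and 5 mM 3-AT.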
In the case of RKSK, the “one-hybrid fitness for binding parS DNA” value is not above 0.2.

For RMSK, the “one-hybrid fitness for binding parS DNA” value is not above 0.2.

In the case of RMSR, the “one-hybrid fitness for binding parS DNA” value is not above 0.2.

With RMSG, the “one-hybrid fitness for binding parS DNA” value is 1.02.

In the case of RFSG, the “one-hybrid fitness for binding parS DNA” value was found to be 0.97.

For the variant NFSG, the “one-hybrid fitness for binding parS DNA” value was not above 0.2.

Take RKSG: the “one-hybrid fitness for binding parS DNA” value was 0.928.

For RLSQ, the “one-hybrid fitness for binding parS DNA” value is not above 0.2.

RLSG: the “one-hybrid fitness for binding parS DNA” value worked out at 1.01.

For RKSY, the “one-hybrid fitness for binding parS DNA” value turned out to be 0.366.

DFSG: the “one-hybrid fitness for binding parS DNA” value is not above 0.2.

On to RLSF, for which the “one-hybrid fitness for binding parS DNA” value came out at 0.246.

Regarding NHHN, the “one-hybrid fitness for binding parS DNA” value was not above 0.2.

As for WADR, the “one-hybrid fitness for binding parS DNA” value was not above 0.2.

For the variant REQN, the “one-hybrid fitness for binding parS DNA” value was not above 0.2.

As to AVAR, the “one-hybrid fitness for binding parS DNA” value is not above 0.2.

Regarding GWDC, the “one-hybrid fitness for binding parS DNA” value was not above 0.2.

For the variant RDVW, the “one-hybrid fitness for binding parS DNA” value was not above 0.2.

On to SSNE, for which the “one-hybrid fitness for binding parS DNA” value was not above 0.2.

For RTSG, the “one-hybrid fitness for binding parS DNA” value came to 1.

For the variant RDSG, the “one-hybrid fitness for binding parS DNA” value was not above 0.2.

Turning to RESG, the “one-hybrid fitness for binding parS DNA” value came to 0.217.

With RTSY, the “one-hybrid fitness for binding parS DNA” value came to 0.489.

For the variant RISK, the “one-hybrid fitness for binding parS DNA” value is not above 0.2.

Turning to RSSG, the “one-hybrid fitness for binding parS DNA” value was found to be 0.993.

Turning to RCSG, the “one-hybrid fitness for binding parS DNA” value was found to be 0.997.

For RISY, the “one-hybrid fitness for binding parS DNA” value amounted to 0.477.

For RPSG, the “one-hybrid fitness for binding parS DNA” value is not above 0.2.

Consider RISG, for which the “one-hybrid fitness for binding parS DNA” value was 1.01.

Turning to RSSK, the “one-hybrid fitness for binding parS DNA” value is not above 0.2.

Consider RTSQ, for which the “one-hybrid fitness for binding parS DNA” value was not above 0.2.

Take EQLF: the “one-hybrid fitness for binding parS DNA” value was not above 0.2.

In the case of KYRN, the “one-hybrid fitness for binding parS DNA” value is not above 0.2.

On to QKYR, for which the “one-hybrid fitness for binding parS DNA” value is not above 0.2.

Consider DTLV, for which the “one-hybrid fitness for binding parS DNA” value is not above 0.2.

In the case of PHRR, the “one-hybrid fitness for binding parS DNA” value is not above 0.2.

On to DRAS, for which the “one-hybrid fitness for binding parS DNA” value was not above 0.2.

On to GTSE, for which the “one-hybrid fitness for binding parS DNA” value was not above 0.2.

On to LHRT, for which the “one-hybrid fitness for binding parS DNA” value is not above 0.2.

RRYN: the “one-hybrid fitness for binding parS DNA” value came out at 0.557.

On to RCRN, for which the “one-hybrid fitness for binding parS DNA” value is 0.387.

In the case of RPYN, the “one-hybrid fitness for binding parS DNA” value was not above 0.2.

Take RCDN: the “one-hybrid fitness for binding parS DNA” value stood at 0.376.

Take RCYN: the “one-hybrid fitness for binding parS DNA” value turned out to be 0.545.

As to RRRN, the “one-hybrid fitness for binding parS DNA” value turned out to be 0.788.

Regarding KAEG, the “one-hybrid fitness for binding parS DNA” value is not above 0.2.

With AMIC, the “one-hybrid fitness for binding parS DNA” value was not above 0.2.

Regarding RDAA, the “one-hybrid fitness for binding parS DNA” value was not above 0.2.

RSAA: the “one-hybrid fitness for binding parS DNA” value was 0.554.

Consider RWAA, for which the “one-hybrid fitness for binding parS DNA” value was 0.378.

In the case of EFAA, the “one-hybrid fitness for binding parS DNA” value was not above 0.2.

For RFFA, the “one-hybrid fitness for binding parS DNA” value is 0.492.

Regarding RPAA, the “one-hybrid fitness for binding parS DNA” value was not above 0.2.

Take RFAA: the “one-hybrid fitness for binding parS DNA” value worked out at 0.559.

For RGAA, the “one-hybrid fitness for binding parS DNA” value worked out at 0.32.

RCAA: the “one-hybrid fitness for binding parS DNA” value came out at 0.596.

Regarding QVSF, the “one-hybrid fitness for binding parS DNA” value was not above 0.2.

As for LAKQ, the “one-hybrid fitness for binding parS DNA” value is not above 0.2.

As for WWDC, the “one-hybrid fitness for binding parS DNA” value was not above 0.2.

In the case of RWHK, the “one-hybrid fitness for binding parS DNA” value is not above 0.2.

In the case of RQFQ, the “one-hybrid fitness for binding parS DNA” value is not above 0.2.

For the variant RQAT, the “one-hybrid fitness for binding parS DNA” value was found to be 0.884.

For RQFR, the “one-hybrid fitness for binding parS DNA” value was not above 0.2.

On to RQAD, for which the “one-hybrid fitness for binding parS DNA” value was not above 0.2.

Consider RQAN, for which the “one-hybrid fitness for binding parS DNA” value is 0.419.

Consider RQFT, for which the “one-hybrid fitness for binding parS DNA” value was determined as 0.759.

For MIFS, the “one-hybrid fitness for binding parS DNA” value is not above 0.2.

As to SNTE, the “one-hybrid fitness for binding parS DNA” value was not above 0.2.

As for YHPR, the “one-hybrid fitness for binding parS DNA” value was not above 0.2.

With RCGL, the “one-hybrid fitness for binding parS DNA” value was not above 0.2.

Take LEEV: the “one-hybrid fitness for binding parS DNA” value is not above 0.2.

SVPL: the “one-hybrid fitness for binding parS DNA” value is not above 0.2.

On to GMVS, for which the “one-hybrid fitness for binding parS DNA” value is not above 0.2.

QIKS: the “one-hybrid fitness for binding parS DNA” value was not above 0.2.

On to RSWT, for which the “one-hybrid fitness for binding parS DNA” value is 0.756.

As for RMWN, the “one-hybrid fitness for binding parS DNA” value was 0.43.

Regarding RDWT, the “one-hybrid fitness for binding parS DNA” value was not above 0.2.

As for REWT, the “one-hybrid fitness for binding parS DNA” value is not above 0.2.

RMWT: the “one-hybrid fitness for binding parS DNA” value was 0.904.

Consider RCWT, for which the “one-hybrid fitness for binding parS DNA” value was determined as 0.908.

For RMWH, the “one-hybrid fitness for binding parS DNA” value amounted to 0.231.

On to RGWT, for which the “one-hybrid fitness for binding parS DNA” value turned out to be 0.388.

As to RPWT, the “one-hybrid fitness for binding parS DNA” value is not above 0.2.

As for TNVG, the “one-hybrid fitness for binding parS DNA” value is not above 0.2.

Turning to AFWR, the “one-hybrid fitness for binding parS DNA” value is not above 0.2.

Take TISC: the “one-hybrid fitness for binding parS DNA” value was not above 0.2.

Turning to RCEF, the “one-hybrid fitness for binding parS DNA” value is not above 0.2.

As to RSFP, the “one-hybrid fitness for binding parS DNA” value is not above 0.2.

As for RSFS, the “one-hybrid fitness for binding parS DNA” value came to 1.01.

RCFS: the “one-hybrid fitness for binding parS DNA” value was 1.03.

Consider RCFD, for which the “one-hybrid fitness for binding parS DNA” value was not above 0.2.

As to RSFD, the “one-hybrid fitness for binding parS DNA” value is not above 0.2.

RPFS: the “one-hybrid fitness for binding parS DNA” value is not above 0.2.

Take QAPG: the “one-hybrid fitness for binding parS DNA” value was not above 0.2.

In the case of YKDR, the “one-hybrid fitness for binding parS DNA” value is not above 0.2.

For the variant IDIG, the “one-hybrid fitness for binding parS DNA” value is not above 0.2.

On to DRSG, for which the “one-hybrid fitness for binding parS DNA” value was not above 0.2.

As to RRGF, the “one-hybrid fitness for binding parS DNA” value was not above 0.2.

On to RRGY, for which the “one-hybrid fitness for binding parS DNA” value was 0.361.

For RRGG, the “one-hybrid fitness for binding parS DNA” value was determined as 0.698.

Take RRCN: the “one-hybrid fitness for binding parS DNA” value amounted to 0.452.

For the variant RRCG, the “one-hybrid fitness for binding parS DNA” value came out at 0.758.

For RRYG, the “one-hybrid fitness for binding parS DNA” value is 0.769.

Consider RRYR, for which the “one-hybrid fitness for binding parS DNA” value was not above 0.2.

With RRYK, the “one-hybrid fitness for binding parS DNA” value was not above 0.2.

Consider RRSG, for which the “one-hybrid fitness for binding parS DNA” value came to 0.711.

RRCR: the “one-hybrid fitness for binding parS DNA” value was not above 0.2.

For RRSY, the “one-hybrid fitness for binding parS DNA” value turned out to be 0.46.

Turning to QRNI, the “one-hybrid fitness for binding parS DNA” value was not above 0.2.

With RLLW, the “one-hybrid fitness for binding parS DNA” value was 0.241.

As to FRGV, the “one-hybrid fitness for binding parS DNA” value is not above 0.2.

On to TALQ, for which the “one-hybrid fitness for binding parS DNA” value was not above 0.2.

Take TKKR: the “one-hybrid fitness for binding parS DNA” value was not above 0.2.

Regarding PENA, the “one-hybrid fitness for binding parS DNA” value is not above 0.2.

Turning to HIPD, the “one-hybrid fitness for binding parS DNA” value was not above 0.2.

EYSL: the “one-hybrid fitness for binding parS DNA” value was not above 0.2.

Consider DRRG, for which the “one-hybrid fitness for binding parS DNA” value was not above 0.2.

Consider RRQQ, for which the “one-hybrid fitness for binding parS DNA” value was not above 0.2.

As to RRQG, the “one-hybrid fitness for binding parS DNA” value was found to be 0.727.

Turning to NRNG, the “one-hybrid fitness for binding parS DNA” value is not above 0.2.

For DRDG, the “one-hybrid fitness for binding parS DNA” value is not above 0.2.

With RRDG, the “one-hybrid fitness for binding parS DNA” value came to 0.888.

As to RRNG, the “one-hybrid fitness for binding parS DNA” value stood at 0.704.

Take RRNE: the “one-hybrid fitness for binding parS DNA” value is not above 0.2.

As for NRRG, the “one-hybrid fitness for binding parS DNA” value was not above 0.2.

RRRG: the “one-hybrid fitness for binding parS DNA” value was 0.706.

For RRQY, the “one-hybrid fitness for binding parS DNA” value came out at 0.441.

For YVYG, the “one-hybrid fitness for binding parS DNA” value was not above 0.2.

As for RGYW, the “one-hybrid fitness for binding parS DNA” value is not above 0.2.

For the variant HTNV, the “one-hybrid fitness for binding parS DNA” value is not above 0.2.

Take TDNV: the “one-hybrid fitness for binding parS DNA” value was not above 0.2.

As to ASRA, the “one-hybrid fitness for binding parS DNA” value is not above 0.2.

With KASS, the “one-hybrid fitness for binding parS DNA” value is not above 0.2.

For EPDT, the “one-hybrid fitness for binding parS DNA” value was not above 0.2.

Consider GAHV, for which the “one-hybrid fitness for binding parS DNA” value was not above 0.2.

SLDA: the “one-hybrid fitness for binding parS DNA” value is not above 0.2.

For the variant LSDS, the “one-hybrid fitness for binding parS DNA” value is not above 0.2.

Consider IIGF, for which the “one-hybrid fitness for binding parS DNA” value was not above 0.2.

As for RRHM, the “one-hybrid fitness for binding parS DNA” value was found to be 0.424.

As to RRLR, the “one-hybrid fitness for binding parS DNA” value was not above 0.2.

For the variant RRLG, the “one-hybrid fitness for binding parS DNA” value is 0.794.

For RRLK, the “one-hybrid fitness for binding parS DNA” value is not above 0.2.

With RRHG, the “one-hybrid fitness for binding parS DNA” value was 0.72.

On to RRHY, for which the “one-hybrid fitness for binding parS DNA” value came out at 0.446.

In the case of PSWH, the “one-hybrid fitness for binding parS DNA” value was not above 0.2.

For the variant LPFA, the “one-hybrid fitness for binding parS DNA” value stood at 0.253.

Regarding KMLG, the “one-hybrid fitness for binding parS DNA” value is not above 0.2.

FRSR: the “one-hybrid fitness for binding parS DNA” value was not above 0.2.

For LSWR, the “one-hybrid fitness for binding parS DNA” value was not above 0.2.

As for TGKS, the “one-hybrid fitness for binding parS DNA” value was not above 0.2.

Consider LTAC, for which the “one-hybrid fitness for binding parS DNA” value was not above 0.2.

As to RKNK, the “one-hybrid fitness for binding parS DNA” value was not above 0.2.

On to RKCT, for which the “one-hybrid fitness for binding parS DNA” value is 0.803.

Consider RKWH, for which the “one-hybrid fitness for binding parS DNA” value is not above 0.2.

For RKSF, the “one-hybrid fitness for binding parS DNA” value is not above 0.2.

On to RKNM, for which the “one-hybrid fitness for binding parS DNA” value came out at 0.234.

RKWP: the “one-hybrid fitness for binding parS DNA” value was not above 0.2.
